# Source: article PMC7862700, “An all-to-all approach to the identification of sequence-specific readers for epigenetic DNA modifications on cytosine”
# Assays:
# Test in all cases: DAPPL (digital affinity profiling via proximity ligation, sequencing); 10 mM Tris-HCl pH 7.5, 50 mM NaCl, 1 mM DTT, 4% glycerol, room temperature, 30 min; GST-TFs on glutathione beads, 16-mer random dsDNA library, 0.1% formaldehyde crosslink after washing; high values mean tight binding
# Settings in all cases: protein: recombinant; tags: N-terminal GST; dsDNA, one strand shown
# [1] = target: T1, FLI1 (Homo sapiens, UniProt Q01543 1-452)
# T1 sequence: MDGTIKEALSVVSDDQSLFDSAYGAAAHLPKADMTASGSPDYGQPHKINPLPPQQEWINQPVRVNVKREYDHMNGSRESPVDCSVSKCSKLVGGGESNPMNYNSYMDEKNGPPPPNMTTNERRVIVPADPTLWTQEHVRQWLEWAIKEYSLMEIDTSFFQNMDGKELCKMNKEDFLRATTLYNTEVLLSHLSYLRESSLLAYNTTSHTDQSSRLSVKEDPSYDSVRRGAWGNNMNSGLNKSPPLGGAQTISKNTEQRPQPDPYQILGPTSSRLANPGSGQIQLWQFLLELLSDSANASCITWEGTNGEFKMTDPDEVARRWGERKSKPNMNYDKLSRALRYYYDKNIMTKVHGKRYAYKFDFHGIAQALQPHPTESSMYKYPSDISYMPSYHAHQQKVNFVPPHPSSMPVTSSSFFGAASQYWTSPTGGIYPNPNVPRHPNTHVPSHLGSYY
# Method in brief: (§1)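 Yeast served to express human transcription factors as GST fusions, which were then captured on glutathione beads and labelled with DNA barcodes. Pooled with a tag-only sample, they were incubated with 200 nmole of a 16-mer random double-stranded DNA library for 30 min at room temperature in Tris/NaCl/DTT/glycerol buffer, washed, crosslinked with 0.1% formaldehyde, ligated by proximity, amplified by PCR and sequenced. Dividing each hexamer's read frequency for a factor by its frequency for the tag-only sample gives the binding signal.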
# [2] = target: ELF1 (Homo sapiens, UniProt P32519 1-619)
# Method in brief: as §1
# [3] = target: SPIB (Homo sapiens, UniProt Q01892 1-262)
# Method in brief: as §1
# [4] = target: T2, ELK4 (Homo sapiens, UniProt P28324-2 1-405)
# T2 sequence: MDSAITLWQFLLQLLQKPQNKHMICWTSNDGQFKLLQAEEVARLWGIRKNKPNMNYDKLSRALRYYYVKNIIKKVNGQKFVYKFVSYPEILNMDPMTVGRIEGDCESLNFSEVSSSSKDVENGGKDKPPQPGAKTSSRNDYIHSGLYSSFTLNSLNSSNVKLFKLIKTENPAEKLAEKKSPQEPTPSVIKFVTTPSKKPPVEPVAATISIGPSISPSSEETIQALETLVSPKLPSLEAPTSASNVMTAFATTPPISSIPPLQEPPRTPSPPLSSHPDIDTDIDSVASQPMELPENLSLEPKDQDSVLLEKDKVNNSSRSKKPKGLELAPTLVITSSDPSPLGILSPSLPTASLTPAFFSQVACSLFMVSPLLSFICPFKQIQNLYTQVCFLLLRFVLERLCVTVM
# Method in brief: as §1
# [5] = target: T3, ELF3 (Homo sapiens, UniProt P78545 1-371)
# T3 sequence: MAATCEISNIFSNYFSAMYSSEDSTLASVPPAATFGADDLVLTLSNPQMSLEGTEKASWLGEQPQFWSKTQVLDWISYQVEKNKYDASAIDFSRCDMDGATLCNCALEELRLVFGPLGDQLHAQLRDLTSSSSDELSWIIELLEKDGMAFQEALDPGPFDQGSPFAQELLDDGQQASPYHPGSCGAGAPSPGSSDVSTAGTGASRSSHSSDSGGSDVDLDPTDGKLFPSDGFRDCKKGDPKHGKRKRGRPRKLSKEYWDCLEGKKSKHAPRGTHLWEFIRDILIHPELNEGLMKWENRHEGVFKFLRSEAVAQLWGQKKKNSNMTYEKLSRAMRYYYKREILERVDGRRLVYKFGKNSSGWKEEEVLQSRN
# Method in brief: as §1
# [6] = target: T4, ETV7 (Homo sapiens, UniProt Q9Y603 1-341)
# T4 sequence: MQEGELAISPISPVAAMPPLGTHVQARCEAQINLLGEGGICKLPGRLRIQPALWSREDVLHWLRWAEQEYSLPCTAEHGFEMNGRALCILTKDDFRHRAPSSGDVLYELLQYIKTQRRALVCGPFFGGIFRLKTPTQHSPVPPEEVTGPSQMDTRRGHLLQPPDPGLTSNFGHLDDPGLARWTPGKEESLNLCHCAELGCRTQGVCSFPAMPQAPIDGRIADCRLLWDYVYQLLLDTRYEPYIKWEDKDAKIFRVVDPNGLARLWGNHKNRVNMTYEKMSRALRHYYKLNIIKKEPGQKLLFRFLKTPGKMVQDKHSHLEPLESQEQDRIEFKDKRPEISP
# Method in brief: as §1
# [7] = target: T5, GABPA (Homo sapiens, UniProt Q06546 1-454)
# T5 sequence: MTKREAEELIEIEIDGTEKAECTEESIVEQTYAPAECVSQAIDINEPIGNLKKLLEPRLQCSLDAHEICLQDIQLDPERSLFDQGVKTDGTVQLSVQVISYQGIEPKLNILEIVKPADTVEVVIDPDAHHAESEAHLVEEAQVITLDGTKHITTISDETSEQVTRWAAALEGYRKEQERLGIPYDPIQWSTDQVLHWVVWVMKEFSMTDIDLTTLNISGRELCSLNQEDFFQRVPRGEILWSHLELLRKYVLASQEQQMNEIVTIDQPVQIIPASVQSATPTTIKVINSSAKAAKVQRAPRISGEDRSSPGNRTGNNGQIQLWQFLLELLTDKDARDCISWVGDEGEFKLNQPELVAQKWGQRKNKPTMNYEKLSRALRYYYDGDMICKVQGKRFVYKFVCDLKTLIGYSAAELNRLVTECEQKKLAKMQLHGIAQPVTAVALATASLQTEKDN
# Method in brief: as §1
# [8] = target: T6, ERG (Homo sapiens, UniProt P11308 1-479)
# T6 sequence: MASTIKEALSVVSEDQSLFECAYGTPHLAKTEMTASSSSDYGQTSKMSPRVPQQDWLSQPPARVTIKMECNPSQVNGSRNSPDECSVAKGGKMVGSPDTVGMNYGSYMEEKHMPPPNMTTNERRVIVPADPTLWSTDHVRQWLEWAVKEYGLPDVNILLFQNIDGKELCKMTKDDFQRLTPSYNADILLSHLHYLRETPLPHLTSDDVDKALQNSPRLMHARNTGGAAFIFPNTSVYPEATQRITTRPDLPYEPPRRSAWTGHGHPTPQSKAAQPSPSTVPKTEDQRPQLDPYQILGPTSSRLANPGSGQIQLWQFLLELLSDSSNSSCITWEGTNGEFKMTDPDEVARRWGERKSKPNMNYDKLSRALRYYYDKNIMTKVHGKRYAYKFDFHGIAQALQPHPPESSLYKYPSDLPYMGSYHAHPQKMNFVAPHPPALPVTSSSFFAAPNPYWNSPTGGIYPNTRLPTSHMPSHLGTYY
# Method in brief: as §1
# [9] = target: T7, EHF (Homo sapiens, UniProt Q9NZC4 1-300)
# T7 sequence: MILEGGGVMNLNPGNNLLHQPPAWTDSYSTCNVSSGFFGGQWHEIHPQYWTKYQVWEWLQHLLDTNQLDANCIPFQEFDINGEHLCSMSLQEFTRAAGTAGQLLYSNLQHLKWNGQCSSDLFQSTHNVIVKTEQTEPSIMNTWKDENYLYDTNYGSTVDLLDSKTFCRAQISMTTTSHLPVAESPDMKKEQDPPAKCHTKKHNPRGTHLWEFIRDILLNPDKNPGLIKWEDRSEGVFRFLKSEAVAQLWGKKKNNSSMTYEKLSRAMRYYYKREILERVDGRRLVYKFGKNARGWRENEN
# Method in brief: as §1
# [10] = target: SPI1 (Homo sapiens, UniProt P17947 1-270)
# Method in brief: as §1
# [11] = target: T8, ELK3 (Homo sapiens, UniProt P41970 1-407)
# T8 sequence: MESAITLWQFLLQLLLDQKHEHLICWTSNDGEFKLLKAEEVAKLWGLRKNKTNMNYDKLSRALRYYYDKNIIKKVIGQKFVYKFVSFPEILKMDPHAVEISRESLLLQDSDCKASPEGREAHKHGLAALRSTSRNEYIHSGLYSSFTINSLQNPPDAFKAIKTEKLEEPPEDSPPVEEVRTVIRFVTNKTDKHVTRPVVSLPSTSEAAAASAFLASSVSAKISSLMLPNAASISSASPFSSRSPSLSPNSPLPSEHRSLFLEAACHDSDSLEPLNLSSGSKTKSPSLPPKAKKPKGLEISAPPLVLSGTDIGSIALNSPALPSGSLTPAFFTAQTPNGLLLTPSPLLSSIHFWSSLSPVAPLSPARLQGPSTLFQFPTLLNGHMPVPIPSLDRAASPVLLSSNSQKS
# Method in brief: as §1
# [12] = target: T9, SPIC (Homo sapiens, UniProt Q8N5J4 1-248)
# T9 sequence: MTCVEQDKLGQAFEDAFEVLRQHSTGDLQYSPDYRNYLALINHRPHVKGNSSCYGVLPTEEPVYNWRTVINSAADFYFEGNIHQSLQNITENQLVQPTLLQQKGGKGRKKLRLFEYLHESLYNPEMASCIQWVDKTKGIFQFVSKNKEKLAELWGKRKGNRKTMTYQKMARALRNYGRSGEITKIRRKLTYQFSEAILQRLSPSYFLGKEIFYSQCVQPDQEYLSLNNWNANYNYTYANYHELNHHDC
# Method in brief: as §1
# [13] = target: ELF4 (Homo sapiens, UniProt Q99607 1-663)
# Method in brief: as §1
# [14] = target: T10, ERF (Homo sapiens, UniProt P50548 1-548)
# T10 sequence: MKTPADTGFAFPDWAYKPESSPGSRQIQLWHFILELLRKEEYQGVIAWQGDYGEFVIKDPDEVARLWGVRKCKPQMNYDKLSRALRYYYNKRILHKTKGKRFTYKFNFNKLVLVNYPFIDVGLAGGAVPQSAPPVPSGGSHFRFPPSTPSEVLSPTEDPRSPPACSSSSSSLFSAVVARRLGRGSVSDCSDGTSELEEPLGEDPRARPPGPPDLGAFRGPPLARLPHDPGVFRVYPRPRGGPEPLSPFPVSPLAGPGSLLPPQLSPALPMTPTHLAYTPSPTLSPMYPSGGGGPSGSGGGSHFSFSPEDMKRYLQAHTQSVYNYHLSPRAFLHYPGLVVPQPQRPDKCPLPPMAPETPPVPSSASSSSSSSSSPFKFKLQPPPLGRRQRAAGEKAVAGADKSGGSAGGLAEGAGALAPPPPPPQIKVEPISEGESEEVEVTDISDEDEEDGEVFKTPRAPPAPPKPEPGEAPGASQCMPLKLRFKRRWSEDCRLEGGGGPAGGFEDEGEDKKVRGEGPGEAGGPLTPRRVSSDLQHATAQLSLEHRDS
# Method in brief: as §1
# [15] = target: T11, ETV3L (Homo sapiens, UniProt Q6ZN32 1-361)
# T11 sequence: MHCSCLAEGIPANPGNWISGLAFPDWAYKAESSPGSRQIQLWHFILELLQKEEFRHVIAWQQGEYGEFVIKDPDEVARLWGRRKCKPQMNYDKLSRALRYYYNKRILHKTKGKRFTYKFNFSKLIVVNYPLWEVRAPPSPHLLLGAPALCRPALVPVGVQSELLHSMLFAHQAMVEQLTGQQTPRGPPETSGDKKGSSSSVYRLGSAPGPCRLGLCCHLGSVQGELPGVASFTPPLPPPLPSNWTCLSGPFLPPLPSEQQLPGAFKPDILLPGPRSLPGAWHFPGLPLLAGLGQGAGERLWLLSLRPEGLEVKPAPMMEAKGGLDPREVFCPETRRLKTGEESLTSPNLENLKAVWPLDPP
# Method in brief: as §1
# [16] = target: ETV6 (Homo sapiens, UniProt P41212 1-452)
# Method in brief: as §1
# Sequence of SPIB (Q01892 whole entry): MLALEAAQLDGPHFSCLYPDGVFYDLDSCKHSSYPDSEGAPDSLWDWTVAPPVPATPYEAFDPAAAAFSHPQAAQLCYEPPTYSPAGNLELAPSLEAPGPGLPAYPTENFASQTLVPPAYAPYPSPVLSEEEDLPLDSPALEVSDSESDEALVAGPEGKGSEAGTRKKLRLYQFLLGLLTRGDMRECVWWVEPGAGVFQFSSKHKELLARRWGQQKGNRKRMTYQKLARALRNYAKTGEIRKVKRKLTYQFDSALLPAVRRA
# Sequence of ETV6 (P41212 whole entry): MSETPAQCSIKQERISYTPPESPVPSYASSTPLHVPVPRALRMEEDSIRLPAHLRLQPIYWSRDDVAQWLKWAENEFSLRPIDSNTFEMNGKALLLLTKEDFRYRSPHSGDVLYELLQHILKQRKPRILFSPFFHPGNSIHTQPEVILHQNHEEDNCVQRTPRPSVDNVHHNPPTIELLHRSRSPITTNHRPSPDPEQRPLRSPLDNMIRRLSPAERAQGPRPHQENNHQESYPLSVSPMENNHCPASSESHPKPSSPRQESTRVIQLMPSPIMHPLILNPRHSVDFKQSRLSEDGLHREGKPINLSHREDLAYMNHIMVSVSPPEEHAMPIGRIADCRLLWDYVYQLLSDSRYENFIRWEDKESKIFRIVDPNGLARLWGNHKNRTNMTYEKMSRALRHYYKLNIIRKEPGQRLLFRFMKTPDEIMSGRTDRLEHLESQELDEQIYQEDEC
# Sequence of ELF1 (P32519 whole entry): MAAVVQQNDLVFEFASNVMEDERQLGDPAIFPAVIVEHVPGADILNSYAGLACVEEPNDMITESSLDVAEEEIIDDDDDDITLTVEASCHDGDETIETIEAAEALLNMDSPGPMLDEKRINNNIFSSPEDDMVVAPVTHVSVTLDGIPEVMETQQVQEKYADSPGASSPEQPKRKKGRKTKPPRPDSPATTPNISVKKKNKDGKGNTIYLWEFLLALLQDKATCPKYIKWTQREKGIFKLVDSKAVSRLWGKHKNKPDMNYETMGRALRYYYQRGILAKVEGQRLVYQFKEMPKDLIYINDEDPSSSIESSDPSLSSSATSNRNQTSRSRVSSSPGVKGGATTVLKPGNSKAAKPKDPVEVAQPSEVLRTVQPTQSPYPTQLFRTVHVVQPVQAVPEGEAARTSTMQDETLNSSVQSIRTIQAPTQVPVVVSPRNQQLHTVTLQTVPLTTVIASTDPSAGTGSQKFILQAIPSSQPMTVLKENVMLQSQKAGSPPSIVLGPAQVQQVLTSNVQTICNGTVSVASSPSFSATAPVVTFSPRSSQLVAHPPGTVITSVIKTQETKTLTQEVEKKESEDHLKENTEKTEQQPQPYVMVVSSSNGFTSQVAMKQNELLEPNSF
# Sequence of ELF4 (Q99607 whole entry): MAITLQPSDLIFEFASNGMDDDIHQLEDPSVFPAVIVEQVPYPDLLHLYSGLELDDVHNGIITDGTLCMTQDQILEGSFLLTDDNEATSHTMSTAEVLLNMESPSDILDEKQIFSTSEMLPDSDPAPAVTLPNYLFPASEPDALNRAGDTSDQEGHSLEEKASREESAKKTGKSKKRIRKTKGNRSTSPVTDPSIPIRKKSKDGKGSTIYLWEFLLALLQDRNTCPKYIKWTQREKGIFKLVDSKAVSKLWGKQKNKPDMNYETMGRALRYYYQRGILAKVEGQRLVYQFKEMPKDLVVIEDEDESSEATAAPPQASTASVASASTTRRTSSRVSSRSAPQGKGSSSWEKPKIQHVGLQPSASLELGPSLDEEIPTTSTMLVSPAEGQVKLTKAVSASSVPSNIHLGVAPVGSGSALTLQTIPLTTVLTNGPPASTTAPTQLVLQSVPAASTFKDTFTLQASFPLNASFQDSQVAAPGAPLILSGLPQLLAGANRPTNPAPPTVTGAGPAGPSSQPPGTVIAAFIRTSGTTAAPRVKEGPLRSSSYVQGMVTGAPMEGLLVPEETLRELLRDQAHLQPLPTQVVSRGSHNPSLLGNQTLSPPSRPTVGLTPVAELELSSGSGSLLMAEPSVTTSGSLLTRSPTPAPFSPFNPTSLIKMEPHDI
sequence,measurement,setting,value
CCAAGT,binding signal,[1],"1.02 fold enrichment (6-mer frequency, TF over GST control)"
TTGGAT,binding signal,[1],"1.02 fold enrichment (6-mer frequency, TF over GST control)"
same,binding signal,[2],"1.01 fold enrichment (6-mer frequency, TF over GST control)"
same,binding signal,[3],"1.07 fold enrichment (6-mer frequency, TF over GST control)"
same,binding signal,[4],"1.04 fold enrichment (6-mer frequency, TF over GST control)"
same,binding signal,[5],"1.04 fold enrichment (6-mer frequency, TF over GST control)"
same,binding signal,[6],"1.01 fold enrichment (6-mer frequency, TF over GST control)"
TAAGTC,binding signal,[1],"1 fold enrichment (6-mer frequency, TF over GST control)"
GGTAAC,binding signal,[1],"1.1 fold enrichment (6-mer frequency, TF over GST control)"
same,binding signal,[7],"1.03 fold enrichment (6-mer frequency, TF over GST control)"
same,binding signal,[8],"1.01 fold enrichment (6-mer frequency, TF over GST control)"
same,binding signal,[9],"1.09 fold enrichment (6-mer frequency, TF over GST control)"
same,binding signal,[10],"1.02 fold enrichment (6-mer frequency, TF over GST control)"
same,binding signal,[3],"1.02 fold enrichment (6-mer frequency, TF over GST control)"
same,binding signal,[11],"1 fold enrichment (6-mer frequency, TF over GST control)"
same,binding signal,[12],"1.03 fold enrichment (6-mer frequency, TF over GST control)"
same,binding signal,[13],"1.01 fold enrichment (6-mer frequency, TF over GST control)"
same,binding signal,[4],"1.03 fold enrichment (6-mer frequency, TF over GST control)"
same,binding signal,[14],"1 fold enrichment (6-mer frequency, TF over GST control)"
same,binding signal,[15],"1 fold enrichment (6-mer frequency, TF over GST control)"
same,binding signal,[6],"1.05 fold enrichment (6-mer frequency, TF over GST control)"
same,binding signal,[16],"1.04 fold enrichment (6-mer frequency, TF over GST control)"
